Inhibition data for one compound are collected here from ChEMBL document CHEMBL1961873, “Compounds: GSK PKIS; Assays: Nanosyn kinase panel” (2012).

The structures appear in SMILES notation.

In general, inhibition refers to the change of the read-out against control, counted positive when it falls.

In experiment [1] the target is Sphingosine kinase 1 (Homo sapiens) (UniProt Q9NYA1). Conditions: at 1 µM.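 Also: mean SPHK1 inhibition value reported from the GSK PKIS kinase panel screen.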
Experiment [2] addresses T1, Sphingosine kinase 2 (Homo sapiens) (UniProt Q9NRA0).
T1 sequence (whole entry): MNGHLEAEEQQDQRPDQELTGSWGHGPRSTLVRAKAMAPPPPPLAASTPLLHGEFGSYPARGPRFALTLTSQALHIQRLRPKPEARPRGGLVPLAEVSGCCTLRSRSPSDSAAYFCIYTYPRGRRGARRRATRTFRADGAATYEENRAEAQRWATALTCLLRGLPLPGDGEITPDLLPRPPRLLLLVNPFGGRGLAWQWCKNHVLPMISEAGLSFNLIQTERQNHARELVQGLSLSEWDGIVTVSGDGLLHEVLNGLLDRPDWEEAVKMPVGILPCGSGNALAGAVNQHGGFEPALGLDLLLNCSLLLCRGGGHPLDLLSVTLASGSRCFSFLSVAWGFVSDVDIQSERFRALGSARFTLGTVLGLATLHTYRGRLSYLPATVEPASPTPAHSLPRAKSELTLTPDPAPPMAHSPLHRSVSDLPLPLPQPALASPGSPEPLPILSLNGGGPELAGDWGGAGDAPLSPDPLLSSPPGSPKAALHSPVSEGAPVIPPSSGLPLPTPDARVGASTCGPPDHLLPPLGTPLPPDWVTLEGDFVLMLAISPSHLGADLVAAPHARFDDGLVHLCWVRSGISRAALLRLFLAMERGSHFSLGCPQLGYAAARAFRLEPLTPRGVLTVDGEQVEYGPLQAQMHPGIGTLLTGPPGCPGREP
Conditions: at 0.1 µM.

Experiment [3] addresses T1, Sphingosine kinase 2 (Homo sapiens). To be noted: at 1 µM.
For experiment [4], the target named is Casein kinase II subunit alpha (Homo sapiens) (UniProt P68400). To be noted: at 0.1 µM.
Sequence of Casein kinase II subunit alpha (Homo sapiens) (P68400 whole entry, looked up): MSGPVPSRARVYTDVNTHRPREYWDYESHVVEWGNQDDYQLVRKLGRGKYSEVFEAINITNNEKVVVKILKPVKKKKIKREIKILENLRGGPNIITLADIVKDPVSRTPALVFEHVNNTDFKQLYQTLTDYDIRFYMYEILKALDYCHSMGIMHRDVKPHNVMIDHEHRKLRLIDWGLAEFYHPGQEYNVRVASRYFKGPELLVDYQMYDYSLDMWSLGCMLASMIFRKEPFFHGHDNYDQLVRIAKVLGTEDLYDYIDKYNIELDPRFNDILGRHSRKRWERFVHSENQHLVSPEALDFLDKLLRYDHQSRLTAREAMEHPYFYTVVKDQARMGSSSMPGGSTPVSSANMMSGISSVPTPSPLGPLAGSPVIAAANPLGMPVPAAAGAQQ
For experiment [5] the target is unchanged. Conditions: at 1 µM.
Experiment [6] concerns the target T2, Inhibitor of nuclear factor kappa-B kinase subunit alpha (Homo sapiens) (UniProt O15111).
T2 sequence (whole entry): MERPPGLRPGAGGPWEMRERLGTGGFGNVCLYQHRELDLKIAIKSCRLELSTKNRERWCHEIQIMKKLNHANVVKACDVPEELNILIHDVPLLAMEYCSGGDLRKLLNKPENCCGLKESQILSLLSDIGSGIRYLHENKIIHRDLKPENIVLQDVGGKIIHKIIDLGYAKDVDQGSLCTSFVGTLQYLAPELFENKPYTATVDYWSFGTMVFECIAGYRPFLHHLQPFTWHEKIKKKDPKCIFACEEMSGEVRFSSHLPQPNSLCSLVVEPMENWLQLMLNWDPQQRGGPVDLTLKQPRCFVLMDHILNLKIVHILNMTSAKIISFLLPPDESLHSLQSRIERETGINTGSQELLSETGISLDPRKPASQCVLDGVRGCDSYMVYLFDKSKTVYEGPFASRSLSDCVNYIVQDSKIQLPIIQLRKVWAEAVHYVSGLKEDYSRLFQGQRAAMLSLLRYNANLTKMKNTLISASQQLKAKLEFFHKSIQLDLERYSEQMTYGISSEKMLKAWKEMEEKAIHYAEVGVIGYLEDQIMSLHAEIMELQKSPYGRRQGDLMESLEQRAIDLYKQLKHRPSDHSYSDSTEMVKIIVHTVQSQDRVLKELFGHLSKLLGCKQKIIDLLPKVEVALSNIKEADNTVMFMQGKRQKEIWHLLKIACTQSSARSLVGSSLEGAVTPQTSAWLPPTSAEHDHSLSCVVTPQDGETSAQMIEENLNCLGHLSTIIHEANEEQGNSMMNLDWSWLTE
Conditions: at 0.1 µM.

For experiment [7], the target named is T2, Inhibitor of nuclear factor kappa-B kinase subunit alpha (Homo sapiens). Conditions: at 1 µM.
Experiment [8] addresses T3, Inhibitor of nuclear factor kappa-B kinase subunit beta (Homo sapiens) (UniProt O14920).
T3 sequence (whole entry): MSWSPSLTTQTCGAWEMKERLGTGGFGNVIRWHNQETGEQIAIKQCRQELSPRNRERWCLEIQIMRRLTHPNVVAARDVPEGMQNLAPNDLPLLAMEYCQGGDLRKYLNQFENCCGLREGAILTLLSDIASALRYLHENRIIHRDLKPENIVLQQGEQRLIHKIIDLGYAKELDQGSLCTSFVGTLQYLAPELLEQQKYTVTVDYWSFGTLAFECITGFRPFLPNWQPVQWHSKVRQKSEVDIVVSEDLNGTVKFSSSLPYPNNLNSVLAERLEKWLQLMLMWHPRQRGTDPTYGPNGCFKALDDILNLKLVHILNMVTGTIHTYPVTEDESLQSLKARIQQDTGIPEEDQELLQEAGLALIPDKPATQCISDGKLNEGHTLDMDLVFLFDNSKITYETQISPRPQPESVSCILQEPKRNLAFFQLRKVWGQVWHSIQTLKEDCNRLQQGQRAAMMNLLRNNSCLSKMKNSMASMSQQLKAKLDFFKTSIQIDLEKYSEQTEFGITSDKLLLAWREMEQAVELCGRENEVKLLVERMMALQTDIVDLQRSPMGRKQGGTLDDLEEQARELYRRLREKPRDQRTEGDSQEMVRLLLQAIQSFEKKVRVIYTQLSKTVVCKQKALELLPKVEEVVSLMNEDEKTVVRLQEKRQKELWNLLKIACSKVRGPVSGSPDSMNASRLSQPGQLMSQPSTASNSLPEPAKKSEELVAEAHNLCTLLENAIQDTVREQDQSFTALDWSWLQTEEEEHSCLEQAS
To be noted: at 0.1 µM.

Experiment [9] concerns the target T3, Inhibitor of nuclear factor kappa-B kinase subunit beta (Homo sapiens). Conditions: at 1 µM.
Experiment [10] concerns the target T4, Inhibitor of nuclear factor kappa-B kinase subunit epsilon (Homo sapiens) (UniProt Q14164).
T4 sequence (whole entry): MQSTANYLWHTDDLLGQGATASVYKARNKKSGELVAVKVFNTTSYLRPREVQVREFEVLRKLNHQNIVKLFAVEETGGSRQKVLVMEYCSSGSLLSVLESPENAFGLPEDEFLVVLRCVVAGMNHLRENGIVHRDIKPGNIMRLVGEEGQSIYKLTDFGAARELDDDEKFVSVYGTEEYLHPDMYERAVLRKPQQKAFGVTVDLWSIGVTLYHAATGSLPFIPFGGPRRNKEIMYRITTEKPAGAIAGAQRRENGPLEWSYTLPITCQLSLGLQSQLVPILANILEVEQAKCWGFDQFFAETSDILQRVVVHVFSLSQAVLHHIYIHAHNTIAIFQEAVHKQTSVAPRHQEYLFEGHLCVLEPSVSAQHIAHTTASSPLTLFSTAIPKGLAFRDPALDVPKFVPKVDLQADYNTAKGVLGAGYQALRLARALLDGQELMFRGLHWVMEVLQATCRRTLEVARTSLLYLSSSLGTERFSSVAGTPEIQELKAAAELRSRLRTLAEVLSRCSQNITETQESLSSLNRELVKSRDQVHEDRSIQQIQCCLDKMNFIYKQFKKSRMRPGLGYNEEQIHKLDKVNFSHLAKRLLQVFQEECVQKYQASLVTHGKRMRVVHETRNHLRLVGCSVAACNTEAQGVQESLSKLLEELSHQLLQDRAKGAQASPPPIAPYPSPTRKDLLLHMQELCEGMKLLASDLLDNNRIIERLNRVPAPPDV
Conditions: at 0.1 µM.

Experiment [11] addresses T4, Inhibitor of nuclear factor kappa-B kinase subunit epsilon (Homo sapiens). To be noted: at 1 µM.
In experiment [12] the target is T5, Serine/threonine-protein kinase Nek1 (Homo sapiens) (UniProt Q96PY6).
T5 sequence (whole entry): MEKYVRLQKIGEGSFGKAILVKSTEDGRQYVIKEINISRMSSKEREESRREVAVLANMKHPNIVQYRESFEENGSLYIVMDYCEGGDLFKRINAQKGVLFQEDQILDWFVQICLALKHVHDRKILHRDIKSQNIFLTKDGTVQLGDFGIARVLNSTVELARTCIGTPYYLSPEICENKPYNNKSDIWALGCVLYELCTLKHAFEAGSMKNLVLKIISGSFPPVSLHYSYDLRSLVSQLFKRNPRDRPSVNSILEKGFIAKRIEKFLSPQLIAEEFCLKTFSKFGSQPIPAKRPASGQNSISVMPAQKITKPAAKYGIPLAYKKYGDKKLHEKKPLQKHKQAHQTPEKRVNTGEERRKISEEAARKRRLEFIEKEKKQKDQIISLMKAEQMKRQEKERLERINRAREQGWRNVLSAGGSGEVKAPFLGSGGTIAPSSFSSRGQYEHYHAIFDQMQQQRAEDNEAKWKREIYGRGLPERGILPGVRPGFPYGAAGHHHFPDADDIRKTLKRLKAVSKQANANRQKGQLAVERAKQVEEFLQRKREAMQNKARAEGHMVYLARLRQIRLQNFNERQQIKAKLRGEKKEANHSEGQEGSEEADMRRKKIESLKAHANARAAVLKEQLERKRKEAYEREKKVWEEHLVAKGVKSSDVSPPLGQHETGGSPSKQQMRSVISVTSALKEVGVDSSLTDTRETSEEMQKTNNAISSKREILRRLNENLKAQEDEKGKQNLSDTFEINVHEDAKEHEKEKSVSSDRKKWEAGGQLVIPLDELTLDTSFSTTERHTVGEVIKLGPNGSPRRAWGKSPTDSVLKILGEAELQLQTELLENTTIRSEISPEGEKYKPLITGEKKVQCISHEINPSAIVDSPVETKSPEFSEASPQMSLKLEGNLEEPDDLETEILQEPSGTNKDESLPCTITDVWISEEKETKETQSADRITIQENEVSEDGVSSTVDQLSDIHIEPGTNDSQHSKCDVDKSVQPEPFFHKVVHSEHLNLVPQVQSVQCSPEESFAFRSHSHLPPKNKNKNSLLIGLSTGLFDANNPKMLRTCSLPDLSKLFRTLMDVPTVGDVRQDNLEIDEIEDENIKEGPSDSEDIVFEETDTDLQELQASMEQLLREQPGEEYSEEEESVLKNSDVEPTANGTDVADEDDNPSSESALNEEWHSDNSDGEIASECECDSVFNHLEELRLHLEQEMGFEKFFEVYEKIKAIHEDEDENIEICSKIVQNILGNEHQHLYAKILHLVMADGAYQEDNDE
To be noted: at 0.1 µM.

In experiment [13] the target is T5, Serine/threonine-protein kinase Nek1 (Homo sapiens). To be noted: at 1 µM.
Experiment [14] concerns the target T6, Serine/threonine-protein kinase Nek2 (Homo sapiens) (UniProt P51955).
T6 sequence (whole entry): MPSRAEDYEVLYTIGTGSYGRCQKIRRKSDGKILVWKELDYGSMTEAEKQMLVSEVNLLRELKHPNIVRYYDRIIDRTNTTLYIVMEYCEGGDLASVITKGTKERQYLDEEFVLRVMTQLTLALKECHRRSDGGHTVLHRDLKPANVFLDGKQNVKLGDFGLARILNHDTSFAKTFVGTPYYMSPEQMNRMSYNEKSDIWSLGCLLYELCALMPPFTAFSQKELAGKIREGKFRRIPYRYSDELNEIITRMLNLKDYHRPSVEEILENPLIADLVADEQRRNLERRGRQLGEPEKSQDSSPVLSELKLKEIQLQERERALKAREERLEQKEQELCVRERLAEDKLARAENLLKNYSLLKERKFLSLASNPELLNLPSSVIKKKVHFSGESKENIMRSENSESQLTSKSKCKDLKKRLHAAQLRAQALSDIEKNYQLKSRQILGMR
To be noted: at 0.1 µM.

Experiment [15] has as its target T6, Serine/threonine-protein kinase Nek2 (Homo sapiens). To be noted: at 1 µM.
Experiment [16] deals with Serine/threonine-protein kinase Nek6 (Homo sapiens) (UniProt Q9HC98). Conditions: at 0.1 µM.
Sequence of Serine/threonine-protein kinase Nek6 (Homo sapiens) (Q9HC98 whole entry): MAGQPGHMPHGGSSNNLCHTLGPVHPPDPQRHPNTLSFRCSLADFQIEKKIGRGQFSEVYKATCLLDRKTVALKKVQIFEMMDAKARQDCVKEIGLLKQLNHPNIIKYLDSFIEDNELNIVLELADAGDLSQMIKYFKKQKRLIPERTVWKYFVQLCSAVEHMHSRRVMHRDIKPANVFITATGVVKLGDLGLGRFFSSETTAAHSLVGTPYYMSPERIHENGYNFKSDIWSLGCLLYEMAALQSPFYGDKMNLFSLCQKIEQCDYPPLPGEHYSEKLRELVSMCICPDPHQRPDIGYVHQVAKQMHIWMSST
For experiment [17] the target is unchanged. To be noted: at 1 µM.
The target in experiment [18] is Serine/threonine-protein kinase Nek7 (Homo sapiens) (UniProt Q8TDX7). To be noted: at 0.1 µM.
Sequence of Serine/threonine-protein kinase Nek7 (Homo sapiens) (Q8TDX7 whole entry, looked up): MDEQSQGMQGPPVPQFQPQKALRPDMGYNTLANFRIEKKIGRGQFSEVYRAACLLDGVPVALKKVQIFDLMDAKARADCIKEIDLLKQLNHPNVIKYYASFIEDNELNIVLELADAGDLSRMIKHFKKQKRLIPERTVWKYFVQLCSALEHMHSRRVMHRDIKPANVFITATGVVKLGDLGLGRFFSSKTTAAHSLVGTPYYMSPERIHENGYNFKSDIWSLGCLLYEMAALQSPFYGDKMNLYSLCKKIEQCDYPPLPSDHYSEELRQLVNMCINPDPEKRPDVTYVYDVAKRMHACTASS
The target is the same in experiment [19]. Conditions: at 1 µM.
In experiment [20] the target is T7, Serine/threonine-protein kinase Nek9 (Homo sapiens) (UniProt Q8TD19).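 Also: reported value is the mean percent inhibition of NEK9.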
T7 sequence (whole entry): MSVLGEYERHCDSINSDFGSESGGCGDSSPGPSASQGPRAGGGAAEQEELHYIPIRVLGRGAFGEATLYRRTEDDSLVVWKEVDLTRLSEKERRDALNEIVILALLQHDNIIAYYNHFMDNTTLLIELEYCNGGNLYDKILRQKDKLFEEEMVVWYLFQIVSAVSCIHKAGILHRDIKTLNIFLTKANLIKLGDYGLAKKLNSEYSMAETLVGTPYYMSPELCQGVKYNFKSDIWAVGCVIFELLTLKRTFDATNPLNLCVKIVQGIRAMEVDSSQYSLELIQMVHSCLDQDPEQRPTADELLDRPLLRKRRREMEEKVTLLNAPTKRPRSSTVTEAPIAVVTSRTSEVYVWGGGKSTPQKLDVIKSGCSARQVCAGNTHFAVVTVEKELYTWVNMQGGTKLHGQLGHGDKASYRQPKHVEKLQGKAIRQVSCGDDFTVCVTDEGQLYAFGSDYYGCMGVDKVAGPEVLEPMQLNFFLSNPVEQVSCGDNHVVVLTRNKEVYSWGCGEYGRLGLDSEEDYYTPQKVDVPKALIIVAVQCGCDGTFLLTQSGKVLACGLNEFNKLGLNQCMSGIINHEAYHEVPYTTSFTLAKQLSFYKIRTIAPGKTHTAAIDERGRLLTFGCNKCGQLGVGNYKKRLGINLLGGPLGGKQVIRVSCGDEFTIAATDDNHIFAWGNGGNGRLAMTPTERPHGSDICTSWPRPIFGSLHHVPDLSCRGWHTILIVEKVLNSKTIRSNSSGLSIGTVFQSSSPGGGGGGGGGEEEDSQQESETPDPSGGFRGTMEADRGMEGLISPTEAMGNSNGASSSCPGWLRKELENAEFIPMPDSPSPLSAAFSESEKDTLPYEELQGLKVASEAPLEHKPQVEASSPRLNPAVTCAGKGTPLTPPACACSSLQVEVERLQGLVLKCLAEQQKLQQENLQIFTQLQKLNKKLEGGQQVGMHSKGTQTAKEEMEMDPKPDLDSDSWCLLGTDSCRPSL
Conditions: at 0.1 µM.

Sequence of Sphingosine kinase 1 (Homo sapiens) (Q9NYA1 whole entry): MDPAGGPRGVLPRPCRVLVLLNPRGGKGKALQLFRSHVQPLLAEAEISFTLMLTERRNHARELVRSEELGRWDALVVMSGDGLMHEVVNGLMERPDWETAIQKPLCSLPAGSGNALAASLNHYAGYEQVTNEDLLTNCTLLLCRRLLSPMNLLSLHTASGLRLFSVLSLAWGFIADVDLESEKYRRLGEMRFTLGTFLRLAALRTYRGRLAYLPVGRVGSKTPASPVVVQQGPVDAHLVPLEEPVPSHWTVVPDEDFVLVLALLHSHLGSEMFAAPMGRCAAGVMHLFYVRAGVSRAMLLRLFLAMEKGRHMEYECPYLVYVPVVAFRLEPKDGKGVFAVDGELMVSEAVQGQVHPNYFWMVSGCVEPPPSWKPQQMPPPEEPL

For `CCn1c(-c2nonc2N)nc2c(C#CC(C)(C)O)nc(OC[C@H](N)c3ccccc3)cc21`, the inhibition in experiment [1] is 0.93%; in experiment [2], -0.49%; in [3], 0%; in [4], 1.82%; in experiment [5], 4.54%; in experiment [6], 3.2%. The inhibition is 2.58% in [7]; 1.71% in experiment [8]; 4.92% in experiment [9]; 8.21% in experiment [10]; 37.9% in experiment [11]; 2.39% in experiment [12]. In addition, the inhibition was 2.81% in [13]; 2.31% in experiment [14]; 4.1% in experiment [15]; -0.95% in experiment [16]; 1.56% in [17]; 1.87% in [18]. In addition, the inhibition in experiment [19] was determined as 3.72%; in experiment [20], 6.95%.
